Out of some 300,000 compounds screened, about 3,200 (1.1%) were called active. The sample holds actives, similar compounds and a random draw of the others, so the mix is not that of the screen. Rule as the data show it: active = inhibition above about 75%; inconclusive = no clear call, values can overlap the other calls; inactive = below that; tested in HMLE shEcad cells.

This test is described as follows: cancer stem cell viability inhibitors, primary screen, luminescence (AID 2717). The note with it: cancer stem cell-like cells viability, at 7.5 µM, hits give high values.
For `Cc1cccc(-n2ncc(C#N)c2-n2cccc2)c1`, the inhibition is -10.4% (inactive).

For `CCN(CC(=O)Nc1c(F)cccc1F)C(=O)c1ccc(-c2ccc(C(C)=O)cc2)o1`, the inhibition was -4.76% (inactive).

`COc1cc(/C=C/C(=O)OCC(=O)NCCCc2ccccc2)ccc1O`: the inhibition was 14.6% (inactive).

For the molecule `OCCNc1nc(Nc2ccc(Cl)c(Cl)c2)nc2ccccc12`, the inhibition is 102% (active).

Turning to `O=C(COC(=O)c1ccccc1C(=O)N1CCN(c2ccccc2)CC1)NCc1ccccc1`, the inhibition is -12.2% (inactive).

On to `COc1ccccc1C(=O)NCC(=O)OCC(=O)NNC(=O)c1ccc(Br)cc1`, for which the inhibition is -1.35% (inactive).

`COc1ccc(-c2cc(C(F)(F)F)nc(S(C)(=O)=O)n2)cc1OC`: the inhibition is 94.1% (active).

For the molecule `COc1cc(SC#N)ccc1N=Cc1c(C)[nH]n(-c2ccc(C)cc2)c1=O`, the inhibition was 84.4% (active).

`O=C(NNC(=O)c1ccc(Cl)cc1Cl)c1cccs1`: the inhibition is 5.32% (inactive).

Consider `Cc1cccc(N2CCN(C(=O)COCc3cc(-c4ccc5c(c4)OCO5)on3)CC2)c1C`, for which the inhibition was 121% (active).

For `CCn1nnc2cc(C(=O)Nc3ccc(C(=O)OC(C)C)cc3)ccc21`, the inhibition is -0.631% (inactive).

`Cc1cccc(NC(=O)c2nc[nH]c2C(=O)NCC(=O)OCc2ccccc2)c1`: the inhibition is -0.27% (inactive).

In the case of `O=C(CN1C(=O)NC2(CCCCCCC2)C1=O)NCc1ccc(F)cc1`, the inhibition is -11.3% (inactive).

`O=[N+]([O-])c1cc(S(=O)(=O)Nc2cccc(Cl)c2)ccc1N=Nc1c(O)[nH]c2ccccc12`: the inhibition was 96.2% (active).

Turning to `O=C(Nc1cc(S(=O)(=O)Nc2ccc(Cl)cc2)ccc1O)c1ccc(F)cc1F`, the inhibition was 18.9% (inactive).

For the molecule `COc1ccc(C)cc1NC(=O)CSc1cccc[n+]1[O-]`, the inhibition was -18.1% (inactive).

Turning to `COc1ccc(-n2cnnc2SCC(=O)Nc2cccc([N+](=O)[O-])c2)cc1`, the inhibition is -0.247% (inactive).

Regarding `Cc1ccc(Nc2c3c(nc4ccccc24)CCC3)cc1`, the inhibition is 2.02% (inactive).

In the case of `Cc1cc(C)cc(OCC(=O)OCC(=O)NC2CCCC2)c1`, the inhibition was 7.95% (inactive).

For `CCCCn1c(N)c(N(CCOC)C(=O)CSCC(=O)Nc2cccc(C)c2)c(=O)[nH]c1=O`, the inhibition was -17.7% (inactive).

For the molecule `CCN(C(=O)CSc1nnnn1-c1ccc(OC)cc1)C1CCS(=O)(=O)C1` (centres undefined), the inhibition is -11.6% (inactive).

As to `COc1cc2nc(Cl)nc(NCCO)c2cc1OC`, the inhibition is -15.1% (inactive).

In the case of `Oc1c(C=Nc2cccc3nsnc23)ccc2ccccc12`, the inhibition is 87.2% (active).

For `COc1ccc(C(=O)COC(=O)C(O)c2ccccc2)c(OC)c1` (centres undefined), the inhibition is 3.81% (inactive).

Consider `CCc1ccc(NC(=O)COC(=O)c2cccs2)cc1`, for which the inhibition was -11.1% (inactive).

For the molecule `C=C(C)COc1ccc(-c2n[nH]c(C)c2-c2ccccc2)c(O)c1`, the inhibition is -11.5% (inactive).

On to `C/C(N)=C(/C#N)C(=O)COC(=O)c1cc(-c2cccc(Br)c2)nc2ccccc12`, for which the inhibition was 21.7% (inactive).

As to `Cc1ccc(S(=O)(=O)N2[C@@H](c3cccc4ccccc34)C(C(=O)O)=C[C@H]2C(C)(C)C)cc1`, the inhibition was 11.1% (inactive).

For `Cc1ccc(C2(C)NC(=O)N(CC(=O)N3CC(=O)Nc4ccccc43)C2=O)cc1` (centres undefined), the inhibition was -12.5% (inactive).

`COc1ccccc1-c1sc2ccccc2c1-c1ccc(Br)nc1`: the inhibition was 31.6% (inactive).

`O=C1CCC/C=C/C[C@@H](CC(=O)N(CCO)Cc2ccccc2)C(=O)NC[C@H](c2ccccc2)O1`: the inhibition is -5.63% (inactive).

For the molecule `Cc1nc2ccc(NC(=O)c3cccc(S(=O)(=O)N4CCOCC4)c3)cc2s1`, the inhibition was -13.4% (inactive).

With `Cc1ccc2c(c1)C1C[N+](C)(CC(=O)c3ccccc3)CCC1N2C(=O)c1ccccc1Cl` (centres undefined), the inhibition was -11.4% (inactive).

Take `O=C(CC1Nc2ccccc2NC1=O)Nc1ccccc1` (centres undefined): the inhibition is 100% (active).

On to `CC(NC(=O)COC(=O)CCC(=O)c1ccc(Cl)cc1)c1ccccc1` (centres undefined), for which the inhibition was -16.5% (inactive).

With `CSc1ncc(Cl)c(C(=O)Nc2cc(C)ccc2C)n1`, the inhibition was 4.07% (inactive).

For the molecule `COc1ccc2c(c1)CCNC2Cc1ccc(OC)c(O)c1` (centres undefined), the inhibition was 10.2% (inactive).

Turning to `O=C1N[C@@H](c2ccccc2)COC(=O)[C@H](Cc2ccc(F)cc2)C/C=C\C[C@@H]1CC(=O)N(CCO)Cc1ccccc1`, the inhibition is 9.15% (inactive).

For the molecule `Cc1csc(NC(=S)Nc2cccc(Cl)c2)n1`, the inhibition was 78.6% (active).

With `O=C(COC(=O)c1ccc2c(c1)OCCO2)NCc1ccccc1Cl`, the inhibition was -17.4% (inactive).

For `Cc1ccc(C(=O)O)cc1NC(=O)c1ccc(Cn2nc(C)c(Cl)c2C)o1`, the inhibition was -28.7% (inactive).

Consider `COc1ccc([C@H]2CC(=O)C=C(c3ccc(CO)cc3)C2)cc1`, for which the inhibition is -11% (inactive).

On to `O=C1CC2(CCCC2)C(=O)N1CN1CCN(S(=O)(=O)c2ccc(F)cc2F)CC1`, for which the inhibition was -4.63% (inactive).

In the case of `COc1ccc(NC(=O)/C(Cl)=C(/Cl)S(=O)Cc2ccc(C)cc2)cn1` (centres undefined), the inhibition is 112% (active).

For `Cc1ccc(C)c(S(=O)(=O)N2CCN(C(=O)Nc3ccccc3)CC2)c1`, the inhibition was -18.4% (inactive).

For `COc1cc(C=NNC(=O)c2cccnc2)ccc1OC(=O)c1ccccc1F`, the inhibition was -6.57% (inactive).

Take `CS(=O)(=O)c1ccc(C(=O)NNC(=O)c2cccs2)cc1`: the inhibition was -0.179% (inactive).

With `CNC(=S)N/N=C/c1cn(Cc2ccc(C)cc2)c2ccccc12`, the inhibition is 109% (active).

In the case of `CN(C(=O)COC(=O)CCCc1c[nH]c2ccccc12)c1c(N)n(Cc2ccccc2)c(=O)[nH]c1=O`, the inhibition was -11.7% (inactive).

For the molecule `CCOC(=O)C1CCCN(C(=O)CSc2nnc3nc(C)cc(C)n23)C1` (centres undefined), the inhibition was 8.11% (inactive).

Regarding `Cc1ccc(-n2[nH]c(C)c(/C=N/NC(=O)c3cccc([N+](=O)[O-])c3)c2=O)cc1C`, the inhibition was 104% (active).

As to `COc1cccc(/C(C)=N/Nc2ncc(Cl)cc2Cl)c1`, the inhibition is 24.2% (inactive).

On to `Oc1ccc(/C=N/Nc2nc(-c3ccccc3F)nc3ccccc23)c(O)c1`, for which the inhibition is 123% (active).

With `CC(NC(=O)c1ccc(N2CCNCC2)c([N+](=O)[O-])c1)C12CC3CC(CC(C3)C1)C2` (centres undefined), the inhibition was 86.5% (active).

`O=C(NN=Cc1ccc(N2CCOCC2)cc1)c1cc2ccccc2cc1O`: the inhibition was 10.1% (inactive).

As for `CC(C)N(C(=O)c1ccc(-c2ccccc2F)cc1)C(C)C`, the inhibition was -3.5% (inactive).

With `COc1cc(C(=O)OCc2cc(=O)n3ccsc3n2)ccc1OC(C)C`, the inhibition is -20.6% (inactive).

`O=C(NCC#CCSc1nnc(-c2cccc3ccccc23)o1)c1cccs1`: the inhibition is 44.4% (inactive).

Regarding `O=c1[nH]n(-c2ccc([N+](=O)[O-])cc2)c(=O)c2ccccc12`, the inhibition is -17.2% (inactive).
